Drawing on ChEMBL document CHEMBL1157539, “Thousands of chemical starting points for antimalarial lead identification” (Nature, 2010), this text covers Inhibition for 35 compounds.

One experiment has as its system Plasmodium falciparum. Put plainly: GSK_TCMDC: Inhibition of Plasmodium falciparum 3D7 in whole red blood cells, using parasite LDH activity as an index of growth. Test compounds present at 2uM. The experiment is classed as functional.
For orientation: Inhibition means the relative decrease from the control value, in per cent. Low readings indicate little suppression, high ones strong suppression. As to `O=C(O)C(F)(F)F.c1cc(CN2CCN(c3ccncc3)CC2)cc(-c2ccc(-c3nc4ccccc4[nH]3)s2)c1`, the Inhibition is reported as 100%.
On the same count and under the same terms, in the case of `CC(C)N1CCC(N(Cc2ccc(-c3ccc(C(F)(F)F)cc3)cc2)C(=O)Cn2c(CCc3cccc(F)c3F)cc(=O)c3ccccc32)CC1.O=C(O)C(O)C(O)C(=O)O` it was 99%; in that of `Cc1c(-c2cccc(NC(=O)C(C)(C)Oc3ccc(Cl)cc3)c2)nc2ncccn12`, 98%.
The same measure, in the same setting: in the case of `Cl.O=C(Nc1cccc(Cl)c1Cl)N1CCc2cc3nccc(N4CCN5CCC[C@H]5C4)c3cc21` it was 98%.

A further experiment relates to Plasmodium falciparum. In words: GSK_TCMDC: Inhibition of Plasmodium falciparum Dd2 in whole red blood cells, using parasite LDH activity as an index of growth. Test compounds present at 2uM. It counts as functional.
`COc1cc2nc(N3CCC(CNCc4ccc(-c5ccc(C(F)(F)F)cc5)cc4)CC3)nc(N)c2cc1OC` yielded an Inhibition of 100%.
As to `CCn1c(-c2nc(-c3ccc4c(c3)OCO4)cnc2N)nc2cnccc21`, the Inhibition turned out to be 98%.
On the same count and under the same terms, in the case of `CN1CCC(NCc2ccc(-c3ccc(S(=O)(=O)NC4CCC4)s3)cc2)CC1.O=C(O)C(F)(F)F` it was 31%; in that of `COc1ccc2c(NN=Cc3cccc(C)n3)ccnc2c1`, 51%.
Same read-out and setting: in the case of `COc1cc(NC(=O)c2ccc3oc4ccccc4c3c2)ccc1OCCN1CCCCC1.Cl` it was 11%; in that of `Fc1ccc2[nH]ccc(=NN=CC=Cc3ccccc3)c2c1`, 77%; in that of `N#CC(c1cccc(Cl)c1)c1ccc2c(C(F)(F)F)cc(C(F)(F)F)nc2n1` (stereo not given), 97%.
Still for that read-out and setting: in the case of `COc1ccc(-c2cc(C(=O)N[C@@H](CC3CCCCC3)C(=O)NCCN3CCCCC3)ccc2O)cc1` it was 72%; in that of `Cc1cc(N[C@@H](Cc2ccccc2)C(=O)NCCOc2ccccc2)nc(NCC2CCCCC2)n1.O=C(O)C(F)(F)F`, 75%.
Compound `Cc1cccc2nc(-c3ccc(-c4cccc(NC(=O)NCc5cccc(F)c5)c4)s3)[nH]c12` showed an Inhibition of 8%.
`FC(F)(F)c1ccc2[nH]c(-c3ccc(-c4cccc(CNCc5cnn(-c6ccccc6)n5)c4)cc3)nc2c1.O=C(O)C(F)(F)F` returned an Inhibition of 83%.
Same read-out and setting: the figure for `O=C(Nc1cc(C(F)(F)F)ccc1Cl)c1ccc(Cn2cc(Br)cn2)cc1` is 67%; for `COc1ccc2nccc([C@@H](O)CN3CCC(NC(=O)C(=Cc4ccc(Cl)cc4Cl)c4ccc(-c5ccccc5)cc4)CC3)c2c1` it is 98%; for `O=C(CNC1CCCCC1)Nc1cccc(C(=O)Nc2cccc(C(F)(F)F)c2)c1.O=C(O)C(=O)O` it is 80%.
The same measure, in the same setting: in the case of `CN1CCC(Oc2ccc(Nc3nccc(NCC(O)c4ccccc4)n3)cc2Cl)CC1` (stereo not given) it was 99%.
Regarding `O=C(C=Cc1ccccc1)Nc1ccc(C#CC=Cc2ccc(NC(=O)C=Cc3ccccc3)cc2)cc1`, the Inhibition was 3%.
On the same count and under the same terms, in the case of `CC(C)(CN1CCCC1)CN(Cc1ccc(-c2ccc(C(F)(F)F)cc2)cc1)C(=O)Cn1c(CCc2cccc(F)c2F)nc(=O)c2ccccc21.O=C(O)C(O)C(O)C(=O)O` it was 64%; in that of `CCCNC(=O)Nc1cc2cc(-c3ccc(CN4CCCC4)cc3)ccc2n2c(C)nnc12`, 11%.
Same read-out and setting: the figure for `COC(=O)c1ccc2nc(-c3ccc(C(=O)NC4CCN(Cc5ccccc5)CC4)s3)[nH]c2c1` is 71%.
With `COc1ccc2nccc(NC(=O)N3CCC(NCc4cc5ccccc5[nH]4)CC3)c2n1.O=C(O)C(=O)O`, the Inhibition is 29%.
Same read-out and setting: in the case of `COc1ccc(NC(=O)Nc2ccc(-c3ccc(-c4nc5ccccc5[nH]4)cc3)cc2)cc1` it was 27%; in that of `COc1cc(F)c2nccc([C@@H](O)CN3CCC(NCc4cc5c(cc4F)OCCO5)CC3)c2c1`, 45%.
With `COc1ccccc1N1CCN(Cc2cc(C(C)C)c(C)cc2O)CC1`, the Inhibition was 98%.
The compound `COc1cccc(C2CCN(CCN3CCC(NC(=O)c4ccc(-c5ccc(Cl)cc5)cc4)CC3)CC2)c1` showed an Inhibition of 42%.
In the case of `CO/C(=C\C=C\c1cc2cc(Cl)c(Cl)cc2[nH]1)C(=O)NC1CC2CCCC(C1)N2C` (stereo not given), the Inhibition is 51%.
On the same count and under the same terms, the figure for `CCc1cn(CCOC)c2ccc(C(=O)N[C@@H](Cc3ccccc3)[C@H](O)CNC(C)(C)CCCC(C)C)cc12.O=CO` is 98%.
Regarding `COc1cc(NC(=O)N2CCc3ccc(OCCN4CCCCC4)cc32)cc(C(F)(F)F)c1.O=C(O)C(F)(F)F`, the Inhibition stood at 93%.
The same measure, in the same setting: in the case of `Cc1nc(N)nc(N)c1-c1cccc(Cl)c1` it was 0%.
On the same count and under the same terms, in the case of `COc1ccccc1N1CCN(Cc2c(O)ccc3cc(Br)ccc23)CC1` it was 75%; in that of `CC(C)NCc1cc(Nc2ccnc3cc(Cl)ccc23)ccc1O.Cl`, 100%; in that of `Cc1cccc2nc(-c3cccc(-c4ccc(C(=O)NCc5ccccc5S(C)(=O)=O)cc4)c3)[nH]c12`, 27%.
